Source: PubChem (several laboratories)
BJeLR viability: MLPCN primary cell-based screen for lethality selective to Ras in HRASV12 cells | BJeLR (HRASV12) viability, CellTiter-Glo ATP luminescence, 48 h | inhibition, % (concentration not given with the values) | actives 0.17% (n = 300,000) | AID 1554, 2009; in the data active = inhibition above about 50%
PrPC TRFRET: inhibitors of human cell surface prion protein PrPC, primary screen, cell-based, TR-FRET; TR-FRET read-out; AID 720596, 2013; Major prion protein (Homo sapiens), P04156; inhibition, % at 13.8 µM; actives 0.43% (n = 370,000); in the data active = inhibition above about 24%
PfHsp40 rescue: rescue of yeast from PfHsp40 toxicity, primary screen, S. cerevisiae, ATP luminescence | growth rescue, % at 12.5 µM | S. cerevisiae expressing PfHsp40, growth rescue | actives 0.68% (n = 340,000) | AID 504582, 2011; in the data active = growth rescue above about 28%, passing the limit was not always enough;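 also: yeast W303a lacking pdr1 and pdr3 grown in galactose medium; growth measured after three days at 30 °C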
PrP 5UTR inh: inhibition of PrP 5' UTR reporter expression. AID 488862, 2010. actives 0.35% (n = 340,000). cell-based PrP 5' UTR mRNA reporter, plate reader. inhibition, % (test concentration not listed); in the data active = inhibition above about 52%
FBA Mtb inh: Mtb FBA enzyme inhibitors, primary screen, biochemical, fluorescence, strain H37Rv; Fructose-bisphosphate aldolase (Mycobacterium tuberculosis (strain ATCC 25618 / H37Rv)), …; purified M. tuberculosis FBA, fluorescence read-out; inhibition, % at 1 µM; actives 2.3% (n = 360,000)
Target sequence (P9WQA3 whole entry, looked up): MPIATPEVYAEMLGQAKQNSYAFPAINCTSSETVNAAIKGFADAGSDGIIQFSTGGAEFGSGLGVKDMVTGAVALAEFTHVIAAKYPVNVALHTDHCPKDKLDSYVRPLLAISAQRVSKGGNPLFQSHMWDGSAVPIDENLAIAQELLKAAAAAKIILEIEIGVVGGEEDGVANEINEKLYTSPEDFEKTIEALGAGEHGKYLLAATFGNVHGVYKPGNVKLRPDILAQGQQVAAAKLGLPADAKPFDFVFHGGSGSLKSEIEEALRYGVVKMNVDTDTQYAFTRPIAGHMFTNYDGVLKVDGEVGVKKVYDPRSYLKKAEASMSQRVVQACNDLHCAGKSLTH
GDH-TPI counter-1: GDH-TPI coupling enzyme inhibitors, primary screen, artefact control for M. tuberculosis FBA inhibitor project, biochemical, absorbance, full deck; actives 1.2% (n = 360,000); inhibition, % at 4.8 µM; AID 588335, 2011; GDH-TPI coupled enzyme counterscreen, NADH absorbance; in the data active = inhibition above about 30%
Mtb FBA confirm: M. tuberculosis aldolase blockers, biochemical, fluorescence, strain H37Rv, confirmation; shares compounds with FBA Mtb inh; purified M. tuberculosis FBA, fluorescence read-out; inhibition, % at 1 µM; actives 78% (n = 5,600); AID 651616, 2012
GDH-TPI counter-2: GDH-TPI coupling enzyme inhibitors, artefact control for M. tuberculosis FBA inhibitor project, biochemical, fluorescence, high throughput | shares compounds with FBA Mtb inh | GDH-TPI coupled enzyme counterscreen | inhibition, % at 1 µM | actives 81% (n = 5,600) | AID 652141, 2013; in the data active = inhibition above about 10%
Large screens that a line does not name were inactive (follow-up assays come after a bar, where shown). In the library only some 4.5% were active in any assay of this set; here they are far more common. Rule as the data show it, unless noted: active = inhibition above about 27%; inactive = the rest.

CCN(C(=O)c1cnc(NC(C)C)cc1C(F)(F)F)c1ccc(Cl)cc1Cl	FBA Mtb inh 50.6 | Mtb FBA confirm 85.2 | GDH-TPI counter-2 62.1
CCn1c(NCc2cccs2)nc2ccccc21	none
Oc1ccc(/C=N/n2cc(-c3ccccc3)[nH]c2=S)cc1	FBA Mtb inh 42.3 | Mtb FBA confirm 137.1 | GDH-TPI counter-2 116.6
CC(=O)c1ccccc1NC(=O)C1CCCN(C(=O)c2ccc(Cl)cc2)C1 (stereo not given)	none (no result: BJeLR viability, PrP 5UTR inh)
Cc1ccc(-c2cc(-c3nnc4sc(COc5ccccc5)nn34)[nH]n2)cc1	none (no result: BJeLR viability, PfHsp40 rescue, PrP 5UTR inh, FBA Mtb inh, GDH-TPI counter-1)
CC1=CC(c2ccc(Cl)cc2)n2nc(NC(=O)CCCC(=O)O)nc2N1 (stereo not given)	FBA Mtb inh 75 | Mtb FBA confirm 59 | GDH-TPI counter-2 45
O=C(Nc1nccs1)c1cc2c(s1)-c1ccccc1OC2	FBA Mtb inh 28 | Mtb FBA confirm 142 | GDH-TPI counter-2 116
CCCn1c(-c2cccs2)nc2ccccc21	FBA Mtb inh 74.5 | Mtb FBA confirm active | GDH-TPI counter-2 174.1
Cc1cc(C)c2nc(-c3ccccn3)cc(C(=O)NCCc3ccc(S(N)(=O)=O)cc3)c2c1	FBA Mtb inh 38.9 | Mtb FBA confirm 164.5 | GDH-TPI counter-2 133.0
CC1(C)CC(=O)c2cc(OCC(=O)NCCN3CCCc4ccccc43)ccc2O1	none
CCn1cc(C(=O)NCc2ccncc2)c(=O)c2cc(F)c(N3CCN(C(=O)c4ccco4)CC3)cc21	FBA Mtb inh 42 (no result: PfHsp40 rescue, PrP 5UTR inh) | Mtb FBA confirm 35 | GDH-TPI counter-2 22
CC(=O)NC(CC(=O)OCC(=O)c1ccc(NC(=O)CC(C)C)cc1)c1ccccc1 (stereo not given)	none (no result: BJeLR viability)
CC(C)C(=O)NCCn1ccc2ccccc21	FBA Mtb inh 30 | Mtb FBA confirm 102 | GDH-TPI counter-2 88
COc1cc(/C=N/Nc2nc(N3CCCC3)nc(N3CCCC3)n2)ccc1OCc1ccccc1F	none
Clc1ccc(SCc2nc3ccccc3[nH]2)cc1	none
O=C(NNC(=O)c1ccc2ccccc2c1O)Nc1ccc(F)cc1	FBA Mtb inh 36.8 | Mtb FBA confirm active | GDH-TPI counter-2 173.7
Cc1ccccc1OCC(=O)Nc1cc(S(=O)(=O)N2CCCCC2)ccc1N1CCN(C)CC1	none
CN1CCC[C@H]1CCNC(=O)c1c(-c2ccsc2)sc2ccccc12	none (no result: BJeLR viability)
Cc1cccc(C(=O)Nc2c(-c3ccc(C(F)(F)F)cc3)nc3ncccn23)c1	none (no result: BJeLR viability, PfHsp40 rescue, PrP 5UTR inh, FBA Mtb inh, GDH-TPI counter-1)
O=C(Nc1ccc(Cl)c(C(F)(F)F)c1)c1ccncc1	none
CC(C)CCNC(=O)C1COC(O)(C(Cc2ccccc2)NC(=O)[C@@H](NC(=O)OCc2ccccc2)C(C)C)CN1 (stereo not given in full)	none (no result: BJeLR viability, PfHsp40 rescue, PrP 5UTR inh, FBA Mtb inh, GDH-TPI counter-1)
Cn1c2ccccc2c(=O)c2ccc(Cl)cc21	FBA Mtb inh 106 (no result: BJeLR viability, PfHsp40 rescue, PrP 5UTR inh) | Mtb FBA confirm 64 | GDH-TPI counter-2 44
CNc1nccc(-c2ccc(F)cc2)c1C#N	FBA Mtb inh 32 | Mtb FBA confirm 145 | GDH-TPI counter-2 96
CCN(CC)CCCNC(=O)c1cc2c(=O)n(CC)c3ccccc3c2s1	FBA Mtb inh 72 | Mtb FBA confirm active | GDH-TPI counter-2 active
O=C1Nc2ccc(Cl)cc2[C@@](C#CC2CC2)(C(F)(F)F)O1	none (no result: PrPC TRFRET, PfHsp40 rescue, PrP 5UTR inh, FBA Mtb inh, GDH-TPI counter-1)
C[C@H]1[C@@H](C(=O)N2CCCC2)CC(=O)/C(=N/OCc2ccccc2)C[C@@H]1c1ccccc1	none (no result: BJeLR viability, PfHsp40 rescue, PrP 5UTR inh, FBA Mtb inh, GDH-TPI counter-1)
OCc1ccccc1-c1cccc2nccn12	none (no result: BJeLR viability, PrPC TRFRET, PfHsp40 rescue, PrP 5UTR inh)
CCOC(=O)c1ccc2[nH]c(C)cc(=O)c2c1	FBA Mtb inh 36.3 | Mtb FBA confirm active | GDH-TPI counter-2 196.2
CC1CCN(c2nc3c(cc2C#N)COC(C)(C)C3)CC1	FBA Mtb inh 39.6 | Mtb FBA confirm 90.8 | GDH-TPI counter-2 63.2
COc1ccc(Cc2c(-c3ccc(F)cc3)nc3ccc(Cl)cn23)c(C)c1	none (no result: BJeLR viability, PfHsp40 rescue, PrP 5UTR inh, GDH-TPI counter-1)
COc1ccc(S(=O)(=O)NC(CC(C)C)C(=O)NC(C)c2cccs2)cc1 (stereo not given)	none (no result: BJeLR viability, PrP 5UTR inh)
CCOC(=O)c1cc2c(s1)-c1c(C)cccc1OC2	FBA Mtb inh 82 | Mtb FBA confirm inactive | GDH-TPI counter-2 17
Cc1cc(OCC(=O)NCCN2CCOCC2)c2c(C)c(C)c(=O)oc2c1	FBA Mtb inh 52 | Mtb FBA confirm inactive | GDH-TPI counter-2 inactive
Cc1cccc(N(C)S(=O)(=O)c2c(C)noc2C)c1	none
O=S(=O)(Nc1cccc(-c2cn3cccnc3n2)c1)c1ccc(F)cc1	FBA Mtb inh 38 | Mtb FBA confirm 83 | GDH-TPI counter-2 81
O=S(=O)(c1cccc(-c2cn3cccnc3n2)c1)N1CCCCCC1	FBA Mtb inh 62 | Mtb FBA confirm 58 | GDH-TPI counter-2 49
Cc1c(C)n(Cc2ccccc2)c2ncnc(NCCCO)c12	none
N#Cc1nnn2c1nc(N)c1c(F)cccc12	FBA Mtb inh 32 | Mtb FBA confirm 170 | GDH-TPI counter-2 143
CC(C)[C@H](NC(=O)C1CCCC1)C(=O)N1CCC[C@H]1C(=O)NCc1ccccc1	none (no result: BJeLR viability, PfHsp40 rescue, PrP 5UTR inh, FBA Mtb inh, GDH-TPI counter-1)
Cc1ccc(S(=O)(=O)NNC2CC(=O)N(c3ccc(Br)cc3)C2=O)cc1 (stereo not given)	none
O=C(/C=C/c1ccco1)OCn1nnc2ccccc2c1=O	none
COc1ccc2c(OC)c3ccoc3nc2c1OC	FBA Mtb inh 96.1 | Mtb FBA confirm 192.2 | GDH-TPI counter-2 166.2
CC(C)N(C(=O)COC(=O)c1cncc(Br)c1)C(C)C	none
Cc1ccc2nc(-c3cccc(S(=O)(=O)N(C)C)c3)cn2c1	none
c1ccc(-c2csc3ncnc(NCCN4CCOCC4)c23)cc1	none
N#Cc1nc(-c2ccc(Cl)cc2)oc1NCCc1ccccn1	PfHsp40 rescue 67, FBA Mtb inh 28, GDH-TPI counter-1 31 | Mtb FBA confirm 88 | GDH-TPI counter-2 82
O=C(OCC#CCSc1nnc(-c2cccc3ccccc23)o1)c1cccc2[nH]ccc12	FBA Mtb inh 35.9 (no result: BJeLR viability) | Mtb FBA confirm 63.6 | GDH-TPI counter-2 50.9
CC(COc1cccc(C(F)(F)F)c1)CN1CCC(C(O)(c2ccccc2)c2ccccc2)CC1 (stereo not given)	none (no result: BJeLR viability, PfHsp40 rescue, PrP 5UTR inh, FBA Mtb inh, GDH-TPI counter-1)
O=S(=O)(c1ccccc1)N1N=C(c2cccs2)CC1c1ccc(Br)cc1 (stereo not given)	none
O=C(COc1ccc(S(=O)(=O)NC2CCCC2)cc1)N1CCCCC1	none
